Screens from PubChem BioAssay.
IDE exosite FP – insulin-degrading enzyme (human) exo-site inhibition. purified IDE, FL-6b probe fluorescence polarization; active compounds read low. P14735. actives 6.3% (n = 17,000). z-score at 20 µM;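 active = z-score of -3 or lower, meaning strong loss of probe binding signal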;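 note: His-tagged human IDE residues 42-1019 made in E. coli with 30 nM FL-6b probe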
Starred values were filed as active, the others as inactive; ! = repeats disagree. Shown is part of a subset that was picked to be rich in hits.

SMILES	IDE exosite FP
O=C(Nc1cc(F)ccc1F)N1CC(=O)N2[C@H](CO)[C@@H](c3ccc(/C=C/c4ccccc4)cc3)[C@@H]2C1	0.83
O=C(NC1CCCC1)N1CC(=O)N2[C@H](CO)[C@@H](c3ccc(/C=C/c4ccccc4)cc3)[C@@H]2C1	0.29
Cc1ccccc1-c1ccc(C2[C@@H]3CN(C(=O)Nc4cccc(F)c4)C[C@H]2N3)cc1 (some centres not stated)	-6.4*
CN(C)CC#Cc1ccc([C@@H]2[C@H](CO)N3CCCCN(C(=O)Nc4ccccc4F)C[C@@H]23)cc1	0.63
O=C(C1CCOCC1)N1C[C@@H]2[C@H](c3ccccc31)[C@@H](CO)N2C(=O)Nc1ccccc1F	2.4
O=C(Nc1cc(F)ccc1F)N[C@H]1CC[C@@H](CC(=O)N2CCc3ccccc3C2)O[C@@H]1CO	3.3
COc1cccc(CN2[C@H](CO)[C@H](c3ccccc3)C23CN(C(=O)C2CCCCC2)C3)c1	1.7
O=C(Nc1cc(F)ccc1F)N1CCCCN2[C@H](C1)[C@@H](c1ccc(-c3ccccc3)cc1)[C@@H]2CO	4.8
COCCNC(=O)C[C@@H]1C[C@@H]2c3cc(NC(=O)CN(C)C)ccc3O[C@@H]2[C@@H](CO)O1	-1.2
CCS(=O)(=O)N1CCCCN2[C@H](CO)[C@H](c3ccc(-c4ccccc4F)cc3)[C@@H]2C1	1.2
Cc1ccc(-c2ccc([C@@H]3[C@@H](CO)N4C(=O)CN(C(=O)c5ccncc5)C[C@H]34)cc2)cc1	-0.28
CC(=O)N1[C@H](CO)[C@@H](c2ccccc2)[C@H]1CN(C(=O)NC(C)C)C1CCCC1	3.6
CC(=O)N1[C@H](CO)[C@H](c2ccc(-c3cccnc3)cc2)[C@@H]1CNC(=O)C1CC1	0.098
C/C=C/c1cccc(-c2nc(C(=O)NCc3ccccn3)cc3c2[C@H](CCO)N([S@@](=O)C(C)(C)C)C3)c1	0.49
O=C(c1ccncc1)N1CC(=O)N2[C@H](C1)[C@H](c1ccc(-c3ccccc3F)cc1)[C@@H]2CO	-0.15
OC[C@@H]1[C@H](c2ccc(C#Cc3cccnc3)cc2)[C@H]2CN(Cc3ccccc3F)CCCCN12	-1.1
C/C=C/c1ccc([C@H]2[C@H](CO)N3C(=O)CN(Cc4ccc(C)cc4)C[C@@H]23)cc1	-5*
Cc1ccc(-c2ccc([C@@H]3[C@H](CO)N4C(=O)CN(C(=O)c5ccncc5)C[C@@H]34)cc2)cc1	1.8
CS(=O)(=O)N1CCCCN2[C@H](CO)[C@@H](c3ccc(Br)cc3)[C@H]2C1	2.4
CCC(=O)N1CC(=O)N2[C@H](CO)[C@@H](c3ccc(-c4cccnc4)cc3)[C@H]2C1	2.1
O=C(c1ccc(F)cc1)N1CC(=O)N2[C@H](C1)[C@H](c1ccc(-c3ccccc3F)cc1)[C@@H]2CO	4.9
COc1ccc(C#Cc2ccc([C@H]3[C@H]4CN(C(=O)Nc5ccccc5F)CCCCN4[C@H]3CO)cc2)cc1	3
CCCC#Cc1ccc([C@@H]2[C@@H](CO)N3CCCCN(Cc4cccnc4)C[C@H]23)cc1	-0.44
COCC(=O)N1CC(=O)N2[C@@H](CO)[C@H](c3ccc(-c4ccccc4F)cc3)[C@@H]2C1	0.036
O=C(c1ccc(F)cc1)N1CC(=O)N2[C@H](CO)[C@H](c3ccc(C#CCC4CCCC4)cc3)[C@H]2C1	-0.68
SMILES	IDE exosite FP
COc1ccc(-c2ccc([C@H]3[C@H](C#N)N(C(=O)C4CC4)[C@H]3CO)cc2)cc1	-0.56
O=C(C[C@@H]1CC[C@@H]2[C@H](COC[C@H](O)CN2Cc2cc(F)cc(F)c2)O1)Nc1nccs1	1.1
O=C(Cc1ccccc1)N1CC(=O)N2[C@@H](CO)[C@H](c3ccc(C#Cc4ccccc4)cc3)[C@@H]2C1	-2.8
COc1ccc2c3c([nH]c2c1)[C@@H](CO)N(Cc1ccc(Cl)cc1)CC31CN(S(C)(=O)=O)C1	0.86
CCCNC(=O)N1[C@H](CO)[C@H](c2ccccc2)[C@@H]1CNC(=O)C1CCCCC1	2.3
CN(C)C(=O)c1cccc(-c2ccc([C@H]3[C@@H](C#N)N(C(=O)C4CCC4)[C@H]3CO)cc2)c1	3.9
CC(C)CN(C[C@@H]1N[C@@H](CO)[C@@H]1c1ccccc1)C(=O)CN(C)C	3.7
O=C(CC1CC1)N1CC(=O)N2[C@H](C1)[C@H](c1ccc(C#Cc3cccc(F)c3)cc1)[C@@H]2CO	-1.1
O=C(c1ccccc1F)N1CC(=O)N2[C@H](CO)[C@@H](c3ccc(C#Cc4ccc(F)cc4)cc3)[C@H]2C1	3.1
O=C(NC1CCCCC1)N1CC(=O)N2[C@@H](CO)[C@@H](c3ccc(-c4ccccc4)cc3)[C@@H]2C1	-3.7*
COC(=O)c1ccc(CN2CC(=O)N3[C@H](CO)[C@@H](c4ccc(Br)cc4)[C@@H]3C2)cc1	-3.5*
Cc1ccccc1-c1ccc([C@H]2[C@@H](CO)N3C(=O)CN(C(=O)Cc4ccccn4)C[C@@H]23)cc1	-17*
CC(=O)N(C)C[C@H]1[C@H](c2ccc(-c3cccc(C#N)c3)cc2)[C@@H](CO)N1C(C)=O	3.4
C/C=C/c1ccc([C@H]2[C@@H](CO)N(C(C)=O)[C@H]2CN(C)C(=O)c2ccccn2)cc1	5.2
CC(=O)N1CC(=O)N2[C@H](CO)[C@@H](c3ccc(-c4ccc(C)cc4)cc3)[C@@H]2C1	-2.4
C(=C\c1ccc(C2[C@@H]3CN(Cc4nccs4)C[C@H]2N3)cc1)/c1ccccc1 (some centres not stated)	-2.4
CCC(=O)N1CC(=O)N2[C@H](CO)[C@H](c3ccc(C#Cc4cccc(OC)c4)cc3)[C@H]2C1	-9.8*
C[C@H]1CN([C@@H](C)CO)C(=O)CCCn2nncc2CO[C@@H]1CN(C)C(=O)Nc1cccc(Oc2ccccn2)c1	-0.82
O=C(Cc1cccnc1)N1CC(=O)N2[C@H](C1)[C@@H](c1ccc(/C=C/c3ccccc3)cc1)[C@@H]2CO	-4.7*
O=C(Cc1ccccc1)N1CC(=O)N2[C@@H](CO)[C@@H](c3ccc(C#Cc4ccccc4)cc3)[C@@H]2C1	0.82
O=C(C[C@H]1CC[C@@H](NC(=O)c2ccc3c(c2)OCO3)[C@H](CO)O1)NCc1ccc(Oc2ccccc2)cc1	0.45
COc1ccc(C#Cc2ccc([C@@H]3[C@@H](CO)N4CCCCN(C(=O)Nc5cccc(F)c5)C[C@H]34)cc2)cc1	0.88
C/C=C/c1ccc([C@H]2[C@@H](CO)N(C(C)=O)[C@@H]2CN(CCC)C(=O)C2CCC2)cc1	2.7
O=C(c1ccncc1)N1CC(=O)N2[C@H](C1)[C@@H](c1ccc(-c3ccccc3)cc1)[C@@H]2CO	-6.8*
COc1ccc(NC(=O)N2C[C@@H](O)COC[C@@H]3O[C@@H](CC(=O)N4CCCCC4)CC[C@H]32)cc1	1.7
CN1C(=O)c2cc(NS(=O)(=O)c3cccc(F)c3)ccc2OC[C@@H]2O[C@@H](CC(=O)N3CCc4ccccc4C3)CC[C@@H]21	0.031
O=C(NC[C@@H]1N[C@@H](CO)[C@H]1c1ccccc1)C1CCCC1	2.3
COc1cccc(-c2ccc([C@H]3[C@@H](CO)N4C(=O)CN(C(=O)c5ccncc5)C[C@@H]34)cc2)c1	-8.6*
Cc1ccccc1-c1ccc(C2[C@H]3CNC[C@@H]2N3Cc2ccc3c(c2)OCO3)cc1 (some centres not stated)	-0.77
